# An excerpt weighted towards active compounds, which were near 2.9% of everything screened.
# ATXN2 expr inh = reduces ATXN2 reporter expression in HEK-293 cells; HEK-293 ATXN2-luciferase reporter, luminescence, 24 h; Potency, µM (highest dose often 57 µM), hits mostly inhibitors; 0.72% of 360,000 active; note: nearly all actives have a fitted effect of over 55% in size
#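 qHTS (up to 57 uM final) was run with 24 h compound exposure of reporter cells at 37 °C. Each well was multiplexed: SteadyGlo luminescence measured ATXN2-luciferase expression after a fluorogenic Gly-Phe-AFC viability readout (25 uM final).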
# Nrf2 ARE act = activates Nrf2 signaling; Potency, µM (series often up to 46.1 µM), hits mostly activators; AREc32 ARE-luciferase reporter (MCF7-derived line), luminescence, 24 h; 0.31% of 410,000 active; note: nearly all actives have a fitted effect of over 65% in size
#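 Steps: seed AREc32_Fluc cells (1000/well, 5% FBS OPTI-MEM); incubate overnight at 37 deg C; add 23 nL compound; incubate 24 hr; add Steady-Glo; hold 30 min RT; read luminescence.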
# A549 tox-1 = A549 cytotoxicity, counter-screen for Nrf2 inhibitors | Potency, µM (doses to about 46 µM), actives largely listed as inhibitors | 0.16% of 390,000 active | A549 ARE-Fluc cells, CellTiter-Fluor viability, 18-24 h
#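 A549 ARE_Fluc cells in 5% FBS OPTI-MEM were exposed to compounds in concentration-response for 18-24 h at 37 deg C. Viability was read by CellTiter-Fluor fluorescence (Ex 405/Em 525) after 30 min, before the luciferase read.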
# Nrf2 block = Nrf2 pathway inhibition | A549 ARE-Fluc reporter, luciferase luminescence, 18-24 h | Potency, µM (top dose mostly 46 µM), usual class: inhibitors | 2.1% of 360,000 active | AID 504444; note: nearly all actives have a fitted effect of over 60% in size
#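 Nrf2 activity is the BugLite luminescence, read 15 min after reagent at room temperature, following CellTiter-Fluor cytotoxicity readout (30 min, 37C). Compound titrations were applied for 18-24 h to 5000 A549 ARE_Fluc cells/well in 5% FBS OPTI-MEM.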
# S2 tox = reduces viability in counter-screen for ATXN expression inhibitors | AID 651635 | Potency, µM (series often up to 56.7 µM), usual class: cytotoxic | 0.49% of 400,000 active | S2 cells (HEK-293 line with an ATXN2-luciferase reporter) viability, CellTiter-Fluor protease fluorescence, 24 h; note: nearly all actives have a fitted effect of over 40% in size
# FLuc enzyme inh = counter-screen for Nrf2 inhibitors: firefly luciferase enzyme inhibition; shares compounds with Nrf2 block; purified firefly luciferase, luminescence inhibition; Potency, µM (highest dose often 57.5 µM), most hits filed as inhibitors; 4% of 1,400 active; note: nearly all actives have a fitted effect of over 65% in size
# Target sequence (P08659 whole entry, looked up): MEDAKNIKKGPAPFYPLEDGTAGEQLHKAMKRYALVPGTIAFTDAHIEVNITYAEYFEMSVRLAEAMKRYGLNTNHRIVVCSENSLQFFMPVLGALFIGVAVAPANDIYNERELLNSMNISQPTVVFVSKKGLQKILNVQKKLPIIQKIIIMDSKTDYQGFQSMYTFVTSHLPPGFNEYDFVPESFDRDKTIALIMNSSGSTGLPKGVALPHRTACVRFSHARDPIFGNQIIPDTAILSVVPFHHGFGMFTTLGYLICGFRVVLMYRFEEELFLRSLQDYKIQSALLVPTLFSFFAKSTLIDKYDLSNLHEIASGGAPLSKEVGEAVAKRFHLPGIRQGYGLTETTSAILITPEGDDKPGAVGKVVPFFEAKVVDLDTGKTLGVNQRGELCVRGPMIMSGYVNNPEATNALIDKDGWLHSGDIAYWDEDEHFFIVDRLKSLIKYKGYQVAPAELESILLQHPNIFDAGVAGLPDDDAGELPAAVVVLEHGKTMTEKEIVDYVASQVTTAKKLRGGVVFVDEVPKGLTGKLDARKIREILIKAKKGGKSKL
# A549 tox-2 = toxic to A549 ARE-Fluc cells in Nrf2 counterscreen. Potency, µM (top dose mostly 46.1 µM), most hits filed as inhibitors. shares compounds with Nrf2 block. A549 ARE-Fluc cells, cytotoxicity counterscreen. 2% of 1,400 active;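 note: cells exposed to compounds for 18 to 24 hours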
# ARE-Fluc inh = Nrf2 inhibition confirmed, A549 ARE-luciferase; shares compounds with Nrf2 block; A549 ARE-firefly luciferase reporter, luminescence; Potency, µM (top dose mostly 46.1 µM), most hits filed as inhibitors; 74% of 1,400 active; AID 720524; note: nearly all actives have a fitted effect of over 65% in size
# Hits are given with their value; i = inactive; ? = inconclusive; nt = no result shown; ! = not active in a repeat. Calls come from the whole dose curve; as a rule, active = well fitted curve in the direction sought with a large enough effect; inconclusive = small, poorly fitted or top-dose-only effect, or another doubt; inactive = no such curve, though single readings can be large; an effect the other way counts as inactive or inconclusive.
SMILES,ATXN2 expr inh,Nrf2 ARE act,A549 tox-1,Nrf2 block,S2 tox,FLuc enzyme inh,A549 tox-2,ARE-Fluc inh
C[C@]12CC[C@H](O)C[C@H]1CC[C@@H]1[C@@H]2CC[C@]2(C)[C@@H](C3=CC(=O)OC3)CC[C@]12O,0.32µM,i,?,0.26µM,?,i,?,0.21µM
NC(=O)c1cn(C2OC(CO)C(O)C2O)c2ncnc(N)c12 (configuration not stated),0.28µM!,i,?,0.46µM,nt,i,?,0.82µM
C[C@H]1C(=O)O[C@@H]2CCN3CC=C(COC(=O)[C@@](C)(O)[C@@]1(C)O)[C@H]23,nt,nt,nt,nt,i,nt,nt,nt
O=C1NC(=O)C2(CCCc3ccc(N(CCCl)CCCl)cc32)N1 (configuration not stated),?,i,i,?,i,nt,nt,nt
C[C@]12CC[C@H](O)C[C@H]1CCC1C2CC[C@]2(C)[C@@H](c3ccc(=O)oc3)C[C@H]3O[C@]132 (some centres not stated),nt,nt,nt,nt,nt,i,?,1.5µM
CC[C@@]1(O)C(=O)OCc2c1cc1n(c2=O)Cc2cc3c(N)cccc3nc2-1,i,i,?,0.65µM,?,i,?,0.26µM
CC1CC2CC(=O)CCC2(C)C2CCC3(C)C(O)CCC3C12 (configuration not stated),nt,i,nt,nt,i,nt,nt,nt
Brc1ccc(Oc2cc(Br)c(Br)cc2Br)c(Br)c1,i,i,i,i,i,nt,nt,nt
Cc1ccc(F)cc1NC(=O)c1ccc(Cn2nc(N3CCN(c4ccccc4)CC3)ccc2=O)o1,nt,i,i,7.3µM,nt,i,i,12µM
CC(C)(C)n1nnnc1C(CCc1ccccc1)N1CCC(n2c(=O)[nH]c3ccccc32)CC1 (configuration not stated),?,i,nt,nt,?,nt,nt,nt
Cc1ccc(S(=O)(=O)N(CC(=O)NCCSc2ccc(Cl)cc2)c2ccccc2C)cc1,i,i,i,?,?,nt,nt,nt
CC1=CC(C)CC(C)OC(=O)CC(c2ccc(O)cc2)NC(=O)C(Cc2c(Br)[nH]c3ccccc23)N(C)C(=O)C(C)NC(=O)C(C)C1 (configuration not stated),?,i,1.8µM,0.58µM,0.015µM,i,?,1.5µM
Nc1ncnc2c1ncn2[C@@H]1O[C@H](COP(=O)(O)CP(=O)(O)O)[C@@H](O)[C@H]1O,i,i,i,i,i,nt,nt,nt
C[C@H](NC(=O)N1C[C@H]2C[C@@H](C1)c1cccc(=O)n1C2)C(=O)Nc1ccccc1F,i,i,i,i,i,nt,nt,nt
CC(=O)OC1CC(OC2C(O)CC(OC3C(O)CC(OC4CCC5(C)C(CCC6C5CC(O)C5(C)C(C7=CC(=O)OC7)CCC65O)C4)OC3C)OC2C)OC(C)C1OC1OC(CO)C(O)C(O)C1O (configuration not stated),0.32µM,i,?,0.13µM,?,i,?,0.16µM
CCCCCCn1c(=O)c(C(=O)Nc2ncccc2C)c(O)c2ccccc21,nt,i,i,8.2µM,i,i,i,?
C=C(C=O)CC1CC(O)[C@]2(C)OC3C[C@@H]4OC5C[C@]6(C)O[C@]7(C)CCC8OC9C[C@]%10(C)OC(/C(C)=C\CO)C(O)CC%10OC9CC(C)C8OC7CC6O[C@]5(C)C/C=C\C4OC3CC2O1 (some centres not stated),i,i,i,i,i,nt,nt,nt
C[C@H]1O[C@@H](O[C@H]2[C@@H](O)C[C@@H](O[C@H]3[C@@H](O)C[C@H](O[C@H]4CC[C@@]5(C)[C@H](CC[C@@H]6[C@@H]5CC[C@]5(C)[C@@H](C7=CC(=O)OC7)CC[C@]65O)C4)O[C@@H]3C)O[C@@H]2C)C[C@H](O)[C@@H]1O,nt,nt,nt,nt,nt,i,?,0.021µM
O=[N+]([O-])c1c(Cl)c(Cl)cc(Cl)c1Cl,i,nt,nt,nt,i,nt,nt,nt
C=C1[C@@H]2C[C@@]3([C@H]1O)[C@H]1C[C@@H]4[C@@]5(C)CC[C@H](O)[C@]4([C@H]1N(CC)C5)[C@H]3C[C@H]2O,nt,nt,nt,nt,i,nt,nt,nt
C[C@]12CC[C@H](O)C[C@H]1CC[C@@H]1[C@@H]2C[C@@H](O)[C@]2(C)[C@@H](C3=CC(=O)OC3)CC[C@]12O,?,i,?,0.46µM,?,i,?,0.46µM
O=C(O)c1cccc2nc3ccccc3nc12,i,i,i,2.3µM,?,i,i,3.3µM
